Source: PubChem BioAssay (NCATS)
Records with an inconclusive call do not appear. A number with no mark means an inactive call. Activity calls are given as the source filed them. The call rests on the fitted dose curve; in most records, active means well fitted cell-killing curve with a large enough effect; inconclusive means small, poorly fitted or top-dose-only effect, or effect the other way; inactive means no such curve, though single readings can be large or run the other way.

Test: Quantitative High-Throughput drug screen in 47 multiple myeloma cell lines against the NCATS MIPE library collection: ARD_JJKsccE7 cell viability assay (AID 1918929)
Conditions: ARD myeloma cell line viability, CellTiter-Glo, 48 h; series mostly up to 45.8 µM; viability: at the top concentration
Excerpt: PI: Beverly A. Mock Ph.D.
Laboratory of Cancer Biology and Genetics,
Center for Cancer Research, National Cancer Institute,
National Institute of Health, Bethesda, Maryland
Drug resistance and disease progression are common in multiple myeloma (MM) patients, underscoring the need for new therapeutic combinations. […] We hypothesized that effective combinations would reduce MYC expression and enhance p16 activity. […] These preclinical data identify potentially useful drug combinations for evaluation in drug-resistant MM and reveal potential mechanisms of combined drug sensitivity.
Described herein is the primary MIPE qHTS used to cherrypick compounds. Validated compounds were then further tested for potential synergistic activiy.
[1] Peat TJ, Gaikwad SM, Dubois W, Gyabaah-Kessie N, Zhang S, Gorjifard S, Phyo Z, Andres M, Hughitt VK, Simpson RM, Miller MA, Girvin AT, Taylor A, Williams D, D'Antonio N, Zhang Y, Rajagopalan A, Flietner E, Wilson K, Zhang X, Shinn P, Klumpp-Thomas C, McKnight C, Itkin Z, Chen L, Kazandijian D, Zhang J, Michalowski AM, Simmons JK, Keats J, Thomas CJ, Mock BA. Drug combinations identified by high-throughput screening promote cell cycle transition and upregulate Smad pathways in myeloma. Cancer Lett. 2023 Aug 1;568:216284. doi: 10.1016/j.canlet.2023.216284. Epub 2023 Jun 24. PMID: 37356470; PMCID: PMC10408729.
SEQUENCE No. (e.g., 1, 2, 3, etc.); […] (e.g., Cells, Incubation, Reagent, etc.); VALUE and DESCRIPTION.
1; Cells; 5 uL; white, solid bottom 1536-well Greiner assay plate.
2; Compounds; 23 nL; Kalypsis pin tool (Wako USA) equipped with a 1536-well pin head to transfer to the assay plates.
3; Incubation; 48 hours; 37C incubation.
4; Reagent;5uL; CellTiter Glo (Promega).
5; Detector; 425V; Luminescence; Viewlux PerkinElmer.
NOTES (numbers refer to Sequence numbers above)
1. The cell-based screening methods employed in this study were like those previously published. Briefly, the corresponding myeloma cell lines were screened in 1,536-well plates with 500 cells, 5-uL per well for inhibition of cell viability (assessed by measuring ATP levels with CellTiterGlo).
2. NCATS MIPE 4.0 library of approved and investigational drugs were added using the Kalypsis pin tool. Wells treated with DMSO only for 100% viability and media only wells for 0% viability were used as controls.
3. The assay plates were covered and incubated for 48 hours in a 37C, 5% CO2 incubator with controlled humidity.
4. After 48 hours, CellTilter-GloTM luminescent substrate mix (Promega) reagent was added to the assay plate and plates we incubated for 5 min at room temperature.
5. Signal was measured as median relative luminescence units on a ViewLux (PerkinElmer) multiplate reader.
[1] Heske CM, Davis MI, Baumgart JT, Wilson K, Gormally MV, Chen L, Zhang X, Ceribelli M, Duveau DY, Guha R, Ferrer M, Arnaldez FI, Ji J, Tran HL, Zhang Y, Mendoza A, Helman LJ, Thomas CJ. Matrix Screen Identifies Synergistic Combination of PARP Inhibitors and Nicotinamide Phosphoribosyltransferase (NAMPT) Inhibitors in Ewing Sarcoma. Clin Cancer Res. 2017 Dec 1;23(23):7301-7311. doi: 10.1158/1078-0432.CCR-17-1121. Epub 2017 Sep 12. PMID: 28899971; PMCID: PMC6636827.
Potency means the concentration at half of the fitted maximal effect.

SMILES | Potency | viability
COc1ccc2cc3[n+](cc2c1OC)CCc1cc2c(cc1-3)OCO2 | 5.9 µM (active) | 
O=C(O)CSCC(=O)NC1CCSC1=O (stereo not given) |  | 101%
Cc1oc(=O)oc1CN1CCN(c2cc3c(cc2F)c(=O)c(C(=O)O)c2n3C(C)S2)CC1 (stereo not given) |  | 149%
NS(=O)(=O)c1cc2c(cc1Cl)NC(C(Cl)Cl)NS2(=O)=O (stereo not given) |  | 125%
COc1cccc(N(C)C(=S)Oc2ccc3c(c2)CCCC3)n1 | 23.5 µM (active) | 
CC(=O)CC(c1ccccc1)c1c(O)c2ccccc2oc1=O (stereo not given) |  | 141%
Nc1ccc(S(=O)(=O)Nc2ccccn2)cc1 |  | 114%
O=C(O)c1cccnc1 |  | 118%
O=S(=O)(c1cccc2cnccc12)N1CCCNCC1 |  | 104%
CC1=NN(c2ccccc2)C(=O)C1 |  | 109%
COc1ccc(C(=O)CC(=O)c2ccc(C(C)(C)C)cc2)cc1 | 18.7 µM (active) | 
CC(C)(C)NC(=O)[C@H]1CC[C@H]2[C@@H]3CC[C@H]4NC(=O)C=C[C@]4(C)[C@H]3CC[C@]12C | 20.9 µM (active) | 
Cn1nnc2c(C(N)=O)ncn2c1=O |  | 123%
CCOC(=O)[C@H](CCc1ccccc1)N[C@H]1CS[C@H](c2cccs2)CN(CC(=O)O)C1=O | 1.66 µM (active) | 
COc1ccc(-c2ccc3cc(C(=O)O)ccc3c2)cc1C12CC3CC(CC(C3)C1)C2 |  | 153%
CCCc1nc(C)c2c(=O)[nH]c(-c3cc(S(=O)(=O)N4CCN(CC)CC4)ccc3OCC)nn12 | 6.62 µM (active) | 
O=C(N[C@H](CO)[C@H](O)c1ccc([N+](=O)[O-])cc1)C(Cl)Cl |  | 135%
CC(C)NCC(O)c1ccc(NS(C)(=O)=O)cc1 (stereo not given) |  | 126%
CC[C@H](NC(C)C)[C@H](O)c1ccc(O)c2[nH]c(=O)ccc12 |  | 134%
CCN[C@H]1C[C@H](C)S(=O)(=O)c2sc(S(N)(=O)=O)cc21 |  | 107%

SMILES | Potency | viability
CCOCC(O)COc1ccc(NC(=O)CC[S+](C)C)cc1 (stereo not given) |  | 97.3%
CCn1cc(C(=O)O)c(=O)c2cc(F)c(N3CCNCC3)cc21 |  | 116%
NNC(=O)c1ccncc1 |  | 130%
CC(C)(C)C(=O)OCOP(=O)(COCCn1cnc2c(N)ncnc21)OCOC(=O)C(C)(C)C | 5.9 µM (active) | 
CC(=O)Oc1ccccc1C(=O)Nc1ncc([N+](=O)[O-])s1 | 21.5 µM (active) | 
CCOC(=O)c1ccc(C#Cc2ccc3c(c2)C(C)(C)CCS3)nc1 |  | 98.7%
CN1CCN(c2c(F)cc3c(=O)c(C(=O)O)cn(CCF)c3c2F)CC1 |  | 118%
CS(=O)(=O)c1ccc([C@@H](O)[C@@H](CO)NC(=O)C(Cl)Cl)cc1 | 13.2 µM (active) | 
CCC(C)(C)c1ccc(CC(C)CN2C[C@@H](C)O[C@@H](C)C2)cc1 (stereo not given in full) |  | 124%
CC(C)OC(=O)OCOP(=O)(CO[C@H](C)Cn1cnc2c(N)ncnc21)OCOC(=O)OC(C)C | 23.5 µM (active) | 
O=c1cc(O)c(Cl)c[nH]1 | 7.43 µM (active) | 
CCn1cc(C(=O)O)c(=O)c2cc(F)c(N3CCN(C)CC3)cc21 | 0.0132 µM (active) | 
O=c1oc2c(O)c(O)cc3c(=O)oc4c(O)c(O)cc1c4c23 |  | 153%
Cc1noc(NS(=O)(=O)c2ccc(N)cc2)c1C |  | 135%
CN1CCN(c2c(F)cc3c(=O)c(C(=O)O)cn4c3c2OCN4C)CC1 |  | 140%
O=NN(CCCl)C(=O)NC1CCCCC1 |  | 113%
COc1cc(NS(=O)(=O)c2ccc(N)cc2)nc(OC)n1 |  | 110%
O=C(NCC1CN(c2ccc(N3CCOCC3=O)cc2)C(=O)O1)c1ccc(Cl)s1 (stereo not given) | 23.5 µM (active) | 
CCCc1cc(C(N)=S)ccn1 |  | 116%
CCOC(=O)c1ccc(OC(=O)CCCCCN=C(N)N)cc1 |  | 123%
